Test results published in the supplement of paper PMC6555819.

What was measured:
Experiment in all cases: PBM binding z-score (relative to random genomic background probes); higher = stronger binding; sequences stand for … in GC…GCGATTGACAGCGTAGAATGAAGG
[1] = test system: FXR:RXRa (NR concentration 270 nM, RXRa partner concentration 90 nM)
How it was run: (§1)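 The probes on custom Agilent 4×180K protein-binding microarrays were double-stranded, with 34-nt variable regions bearing direct-repeat seeds, single-nucleotide variants, half-site ablations and random human genomic background sequences. Incubation lasted 1 h with ligand-free nuclear receptor dimers in PBS pH 7.4, 2% milk, 0.02% Triton X-100, 1 mM DTT, 0.2 mg/mL BSA and 0.4 mg/ml salmon testes DNA. Antibodies against each partner (one per run) detected bound dimers, and fluorescence scans were regression-normalized. Binding z-scores take the random background probes as reference.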

[2] = test system: LXRa:RXRa (NR concentration 270 nM, RXRa partner concentration 90 nM)
How it was run: as §1

[3] = test system: LXRa homodimer (NR concentration 270 nM)
How it was run: as §1

[4] = test system: LXRb:RXRa (NR concentration 270 nM, RXRa partner concentration 90 nM)
How it was run: as §1

[5] = test system: LXRb homodimer (NR concentration 270 nM)
How it was run: as §1

[6] = test system: PPARa:RXRa (NR concentration 270 nM, RXRa partner concentration 90 nM)
How it was run: as §1

[7] = test system: PPARg:RXRa (NR concentration 180 nM, RXRa partner concentration 90 nM)
How it was run: as §1

[8] = test system: PPARg:RXRa 270nM:90nM, anti-RXR (NR concentration 270 nM, RXRa partner concentration 90 nM)
How it was run: as §1

[9] = test system: PPARg:RXRa 30nM:10nM, anti-RXR (NR concentration 30 nM, RXRa partner concentration 10 nM)
How it was run: as §1

[10] = test system: PPARg:RXRa 90nM:30nM, anti-RXR (NR concentration 90 nM, RXRa partner concentration 30 nM)
How it was run: as §1

[11] = test system: PPARg:RXRa DBDmut IVT, anti-RXR (DBD mutation: RXRa K156A/R161A, NR concentration 270 nM, RXRa partner concentration 90 nM)
How it was run: as §1

[12] = test system: PPARg:RXRa IVT, anti-PPARg (NR concentration 270 nM, RXRa partner concentration 90 nM)
How it was run: as §1

[13] = test system: PPARg DBDmut:RXRa IVT, anti-PPARg (DBD mutation: PPARg1 K132A/R137A, NR concentration 270 nM, RXRa partner concentration 90 nM)
How it was run: as §1

[14] = test system: PPARg DBDmut IVT, anti-PPARg (DBD mutation: PPARg1 K132A/R137A, NR concentration 270 nM)
How it was run: as §1

[15] = test system: PPARg homodimer (NR concentration 180 nM)
How it was run: as §1

[16] = test system: PXR:RXRa (NR concentration 270 nM, RXRa partner concentration 90 nM)
How it was run: as §1

[17] = test system: PXR homodimer (NR concentration 270 nM)
How it was run: as §1

[18] = test system: RARa:RXR (NR concentration 270 nM, RXRa partner concentration 90 nM)
How it was run: as §1

[19] = test system: RARa homodimer (NR concentration 270 nM)
How it was run: as §1

[20] = test system: RARb:RXRa (NR concentration 270 nM, RXRa partner concentration 90 nM)
How it was run: as §1

| Sequence | PBM binding z-score [1] | PBM binding z-score [2] | PBM binding z-score [3] | PBM binding z-score [4] | PBM binding z-score [5] | PBM binding z-score [6] | PBM binding z-score [7] | PBM binding z-score [8] | PBM binding z-score [9] | PBM binding z-score [10] | PBM binding z-score [11] | PBM binding z-score [12] | PBM binding z-score [13] | PBM binding z-score [14] | PBM binding z-score [15] | PBM binding z-score [16] | PBM binding z-score [17] | PBM binding z-score [18] | PBM binding z-score [19] | PBM binding z-score [20] |
| --- | --- | --- | --- | --- | --- | --- | --- | --- | --- | --- | --- | --- | --- | --- | --- | --- | --- | --- | --- | --- |
| TTACCAAGGTGAGCTGAGGTCGTTCATCCAACTC | 1.08 | 1.32 | 0.0661 | 0.862 | -1.08 | 1.68 | 0.347 | 1 | 0.0261 | 0.463 | 1.05 | 2.17 | -0.164 | -0.434 | -0.159 | 5.33 | 0.906 | 1.82 | -0.552 | 1.74 |
| GGAACGAAGGCAAGTTGATAGCAGAGTTTGATGG | -0.951 | -0.918 | -0.858 | -1.13 | -1.2 | -0.649 | 0.469 | -0.479 | -0.377 | -0.674 | -0.11 | -0.659 | 0.0164 | -0.632 | -0.995 | -0.665 | -0.247 | -0.931 | -0.746 | -0.503 |
| AGTCAAAGTTCACTAGGTAACGAAAGATTCAGCT | 5.29 | 5.15 | 2.87 | 3.05 | 0.803 | 4.94 | 7.8 | 6.56 | 3.66 | 5.74 | 2.71 | 5.36 | 0.953 | 1.35 | 2.81 | 3.8 | 2.41 | 2.8 | 1.47 | 4.54 |
| CGCACTAGGTCAGAACAGGACAGTGAAGGATGAT | 1.58 | 1.02 | -0.057 | 0.629 | -0.258 | 2.67 | 4.7 | 4.2 | 1.63 | 3.24 | 7.11 | 7.1 | 0.649 | 0.931 | 1.4 | 1.07 | 0.443 | 1.39 | 0.474 | 3.02 |
| CGTCGAAGGTCAGAGAGGTCAGTGAATGCCGAGT | 6.25 | 5.11 | 3.28 | 4.34 | 0.365 | 4.79 | 3.57 | 4.39 | 1.28 | 3.06 | 2.6 | 3.03 | -0.434 | -0.601 | 6.33 | 6.06 | 11.6 | 5.68 | 3.9 | 5.05 |
| CCTACCGGGCCAAAAAGGTCATTGATGCCGATAA | 3.51 | 4.28 | 3.75 | 4.21 | 0.286 | 4.55 | 1.69 | 3 | 0.292 | 1.97 | -0.0213 | 1.89 | -0.195 | -1.09 | 3.48 | 5 | 5.72 | 5.47 | 1.6 | 3.96 |
| ACGGACAGGTGATGAAGGTAACTCAGGCTATCAT | 0.169 | -0.084 | -0.0768 | 0.109 | -0.152 | 0.276 | 0.712 | 0.0307 | 0.33 | 0.172 | 0.288 | 0.365 | 0.082 | 0.0676 | 0.411 | 0.11 | 0.211 | 0.174 | 0.939 | 0.745 |
| ATATGTAGGTTACCTCCGGGTCATTCAGGCTATG | 2.86 | 5.14 | 1.84 | 3.15 | 0.804 | 4.5 | 5.68 | 4.82 | 2.2 | 4.09 | 7.18 | 6.7 | 1.67 | 1.41 | 1.74 | 3.67 | 1.8 | 3.75 | 0.561 | 2.51 |
| AGCTCTAGGTAAAGTTCAGTGAAAGATCGATAGA | 0.591 | 1.3 | 0.886 | 0.579 | -0.0933 | 1.83 | 1.55 | 2.93 | 0.866 | 2.37 | 2.67 | 1.47 | 0.472 | 0.107 | 0.759 | 1.27 | 1.19 | 0.896 | 0.442 | 2.67 |
| CCTACTCGGCCATCAGGTCATTGATATCAACGTT | 2.3 | 1.76 | 2.13 | 2.26 | 1.01 | 2.16 | 1.06 | 1.62 | 0.262 | 1.02 | 2.58 | 2.67 | 0.141 | -0.00439 | 2.27 | 2.02 | 1.21 | 2.36 | 1.12 | 2.29 |
| TCGTGTAGATCAAGCAGGTTAAGAAAGCCTGAGT | 0.141 | 0.107 | -0.392 | 0.143 | -0.921 | 0.588 | -0.429 | 0.747 | 2.07 | 1.61 | 1.24 | -0.0546 | -0.931 | -0.429 | 0.148 | 0.421 | 0.251 | 0.318 | 0.0709 | 0.0461 |
| TTACCAACGTGAGCTGAGGTCGTTGATCCAACTC | 0.516 | 0.0402 | -0.0796 | 0.169 | -0.442 | 0.553 | -0.116 | -0.131 | 0.0496 | -0.0803 | -0.844 | -0.235 | -0.101 | -0.365 | -0.384 | 1.52 | 0.291 | 0.951 | -0.767 | 0.217 |
| CGAACTTGGTCATTGACAGGACAGTGAATAGTAA | 0.086 | -0.0975 | -0.179 | 0.228 | -0.101 | 0.267 | 0.262 | 0.00224 | -0.244 | -0.0611 | 0.617 | 0.897 | 0.111 | 0.232 | 0.209 | 0.0575 | 0.147 | 0.48 | 0.507 | 0.912 |
| TAGCCTAGGTCATTCAGGGGCCAGTGTAGAAAGC | 4.78 | 3.98 | 0.7 | 3.06 | 1.08 | 3.66 | 1.53 | 2.43 | 0.00175 | 1.14 | 1.87 | 2.74 | 0.0729 | -0.141 | 1.39 | 2.27 | -0.259 | 3.32 | -0.591 | 3.96 |
